# Laboratory results taken from PubChem BioAssay (EPA / NIEHS).
# Results filed as inconclusive are left out. Calls of active or inactive are those of the source. How the source made its calls, unless noted: active means hit-call score of the fitted dose curve at least 0.9, where 1 is the maximum; inactive means score below 0.9.
# What was measured:
# [1] = target: Bile acid receptor (Homo sapiens) (UniProt Q96RI1); experiment: ATG_FXR_TRANS: Attagene TRANS-FACTORIAL HepG2 Assay for Farnesoid X Receptor (FXR) (AID 2282979; active means hit-call score of the fitted dose curve at least 0.9, where 1 is the maximum;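 further: hits raise reporter mRNA above DMSO so AC50 marks FXR activation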); details: HepG2 Attagene TRANS FXR-GAL4 reporter transcription
# In short: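 HepG2 cells transiently transfected with reporter constructs in which a chimeric FXR-GAL4 protein drives a GAL4-UAS reporter; 24 h compound exposure. Reporter mRNA measured by RT-PCR, FAM labelling, HpaI digestion and capillary electrophoresis; gain-of-signal versus DMSO.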
# [2] = target: Oxysterols receptor LXR-beta (Homo sapiens) (UniProt P55055); experiment: ATG_LXRb_TRANS: Attagene TRANS-FACTORIAL HepG2 Assay for human Liver X Receptor beta (LXRb) (AID 2282981; active means hit-call score of the fitted dose curve at least 0.9, where 1 is the maximum); details: HepG2 Attagene TRANS GAL4-LXRb reporter, mRNA
# In short: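 After 24 h of chemical treatment, transfected HepG2 cells yield total RNA; reporter cDNA is PCR-amplified, FAM-labelled, HpaI-cut and run on capillary electrophoresis. Signal reflects chimeric LXRb-Gal4 activity on GAL4-UAS reporters.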
# [3] = target: Hepatocyte nuclear factor 4-alpha (Homo sapiens) (UniProt P41235); experiment: ATG_HNF4a_TRANS: Attagene TRANS-FACTORIAL HepG2 Assay for human Hepatocyte Nuclear Factor 4 alpha (HNF4a) (AID 2282982; active means hit-call score of the fitted dose curve at least 0.9, where 1 is the maximum); details: HepG2 HNF4a transactivation reporter, mRNA readout
# In short: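 Multiplexed reporter assay: transfected HepG2, 24 h exposure, total RNA → oligo(dT) RT → PCR → 6-FAM extension → HpaI digest → CE fluorescence. DMSO = negative control.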
# [4] = ATG_M_06_TRANS: Attagene TRANS-FACTORIAL HepG2 Assay for M06 Transcription Factor (Internal Marker) (AID 2282983; active means hit-call score of the fitted dose curve at least 0.9, where 1 is the maximum;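 further: reporter transcript level by RT-PCR then capillary electrophoresis fluorescence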); details: HepG2 Attagene TRANS M06 internal marker reporter
# In short: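 In this multiplexed HepG2 system, compounds are incubated 24 h with cells carrying GAL4-UAS reporter units. Reporter RNA is amplified and resolved by capillary electrophoresis, and induction is scored against DMSO.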
# [5] = ATG_M_32_TRANS: Attagene TRANS-FACTORIAL HepG2 Assay for M32 Transcription Factor (Internal Marker) (AID 2282984; active means hit-call score of the fitted dose curve at least 0.9, where 1 is the maximum;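 further: transcript level of a background control reporter unit measured by RT-PCR and capillary electrophoresis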); details: HepG2 Attagene TRANS M32 internal marker reporter
# In short: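 Cell-based TRANS-format assay in HepG2: exogenous chimeric GAL4 reporter units transiently expressed, compounds applied 24 h. Reporter mRNA detected by RT-PCR plus capillary electrophoresis; this readout is an internal background marker.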
# [6] = target: Transcriptional activator Myb (Homo sapiens) (UniProt P10242); experiment: ATG_Myb_CIS: Attagene CIS-FACTORIAL HepG2 Assay for human Myeloblastosis (Myb) Proto-Oncogene Transcription Factor (AID 2282986); details: HepG2 Attagene CIS-FACTORIAL Myb reporter transcription; actives raise or lower the signal
# In short: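 Steps: transfect HepG2 with cis-regulated reporter units; dose with chemical for 24 h; isolate RNA, reverse-transcribe, PCR-amplify and FAM-label reporter sequences; digest with HpaI; resolve by capillary electrophoresis. Activity fitted in both directions relative to DMSO.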
# [7] = target: Nuclear respiratory factor 1 (Homo sapiens) (UniProt Q16656); experiment: ATG_NRF1_CIS: Attagene CIS-FACTORIAL HepG2 Assay for human Nuclear Respiratory Factor 1 (NRF1) Orphan Gene (AID 2282987); details: HepG2 NRF1 cis-element reporter, Attagene multiplex; actives raise or lower the signal
# In short: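 Fluorescence intensity of labelled reporter cDNA fragments, resolved by capillary electrophoresis, served as readout for NRF1 cis-element activity. Transiently transfected HepG2 cells were dosed for 24 hours; activity in either direction was fitted against DMSO negative control.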
# [8] = ATG_NFI_CIS: Attagene CIS-FACTORIAL HepG2 Assay for human Nuclear Factor I (NFI) (AID 2282989); details: HepG2 cis-regulatory reporter, NFI response element transcription; actives raise or lower the signal
# In short: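 After transient transfection of HepG2 with cis-promoter reporter constructs and 24 h dosing, RNA is reverse-transcribed, amplified, 6-FAM end-labelled and HpaI-digested before capillary analysis. Bidirectional curve fitting against DMSO.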
# [9] = ATG_NRF2_ARE_CIS: Attagene CIS-FACTORIAL HepG2 Assay for human Nuclear Factor Erythroid 2 Related Factor 2 (NFR2) response to Antioxidant Response Elements (ARE) (AID 2282992); details: HepG2 Attagene ARE/NRF2 reporter, transcription factor activity; actives raise or lower the signal
# In short: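 Endogenous transcription factor activity in human liver HepG2 cells is tracked via a cis-element-driven reporter within a multiplexed set. mRNA induction is read by RT-PCR and capillary electrophoresis after 24 h, with DMSO as baseline.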
# [10] = ATG_Oct_MLP_CIS: Attagene CIS-FACTORIAL HepG2 Assay for human Octamer-Binding Transcription Factor (Oct) (AID 2282993); details: HepG2 Attagene cis-factorial Oct reporter, mRNA; actives raise or lower the signal
# In short: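 Cells of the HepG2 line express promoter-controlled reporter sequences whose mRNA levels, after 24 h treatment, are measured by RT-PCR and capillary electrophoresis. Increases and decreases are scored relative to DMSO.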
# [11] = target: Cellular tumor antigen p53 (Homo sapiens) (UniProt P04637); experiment: ATG_p53_CIS: Attagene CIS-FACTORIAL HepG2 Assay for human p53 Transcription Factor (AID 2282994); details: HepG2 p53 cis-element reporter, Attagene mRNA; actives raise or lower the signal
# In short: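 Steps: transfect HepG2 with multiplexed cis reporter constructs; dose chemicals 24 h; extract RNA, reverse-transcribe, PCR-amplify reporter sequences; FAM-label, HpaI-digest, resolve fragments by CE. Activity fitted both directions relative to DMSO.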
# [12] = BSK_3C_TissueFactor: BioMAP Diversity Plus: 3C Assay for Tissue Factor Biomarker Activity (AID 2282997); details: BioMAP 3C HUVEC, tissue factor biomarker readout; actives raise or lower the signal
# In short: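 Readout: Tissue Factor ELISA. Cells: human primary umbilical vein endothelium. Time: 24 h after dosing. Analysis: bidirectional fit, DMSO baseline.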
# [13] = BSK_3C_uPAR: BioMAP Diversity Plus: 3C Assay for Urokinase-type plasminogen activator receptor (uPAR) Biomarker Activity (AID 2282998); details: BioMAP 3C HUVEC, uPAR biomarker ELISA; actives raise or lower the signal
# In short: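 Endothelial primary cells of human umbilical vein origin received test chemical; 24 h later uPAR was assayed by ELISA. Fitting was bidirectional, DMSO as negative control.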
# [14] = BSK_3C_VCAM1: BioMAP Diversity Plus: 3C Assay for Vascular cell adhesion molecule 1 (VCAM1) Biomarker Activity (AID 2282999); details: BioMAP 3C HUVEC, VCAM1 ELISA, cytokine-stimulated; actives raise or lower the signal
# In short: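 Activity fitted in both directions relative to DMSO, with ELISA measurement of the surface marker on primary HUVEC (3C) at 24 h post-treatment; parallel SRB staining (0.1% SRB, TCA-fixed, 560 nm) flagged overt cytotoxicity.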
# [15] = target: Nuclear receptor subfamily 4 group A member 2 (Homo sapiens) (UniProt P43354); experiment: ATG_NURR1_TRANS: Attagene TRANS-FACTORIAL HepG2 Assay for human Nuclear Receptor Related Protein 1 (NURR1) (AID 2282985; active means hit-call score of the fitted dose curve at least 0.9, where 1 is the maximum); details: HepG2 Attagene TRANS reporter, mRNA readout
# In short: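 Measures transcriptional activation by an exogenous NR-Gal4 chimera in transfected HepG2 liver cells. After 24 h, reporter RNA is reverse-transcribed, amplified and resolved by capillary electrophoresis; DMSO defines baseline.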
# [16] = ATG_NF_kB_CIS: Attagene CIS-FACTORIAL HepG2 Assay for human Nuclear Factor Kappa B (NF-kB) (AID 2282991); details: HepG2 Attagene cis-factorial NF-kB reporter mRNA; actives raise or lower the signal
# In short: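 Endogenous transcription factor activity in HepG2 was captured via cis-regulated reporter constructs; after 24 h dosing, reporter mRNA was reverse-transcribed, amplified, fluorescently labelled and sized by capillary electrophoresis, with activity fitted bidirectionally relative to DMSO.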
# [17] = target: Myc proto-oncogene protein (Homo sapiens) (UniProt P01106); experiment: ATG_Myc_CIS: Attagene CIS-FACTORIAL HepG2 Assay for human Myelocytomatosis (Myc) Proto-Oncogene Transcription Factor (AID 2282990); details: HepG2, Attagene cis-reporter transcription factor activity; actives raise or lower the signal
# In short: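 After 24 h chemical treatment of HepG2 cells carrying multiplexed cis-regulated reporter constructs, reporter transcripts quantified by RT-PCR and capillary electrophoresis of fluorescent fragments. Gain or loss fitted against DMSO baseline.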
# [18] = target: Glucocorticoid receptor (Homo sapiens) (UniProt P04150); experiment: ATG_GR_TRANS: Attagene TRANS-FACTORIAL HepG2 Assay for human Glucocorticoid Receptor (GR) (AID 2282978; active means hit-call score of the fitted dose curve at least 0.9, where 1 is the maximum;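 further: activators score as hits since higher reporter transcript over DMSO is fitted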); details: HepG2 Attagene TRANS GR reporter, mRNA transcription
# In short: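 In this trans-factorial format, exogenous NR-GAL4 chimeric proteins in transfected HepG2 cells regulate GAL4-UAS reporter transcription. After 24 h treatment, reporter mRNA induction relative to DMSO is read by RT-PCR and capillary electrophoresis.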
# Sequence of Cellular tumor antigen p53 (Homo sapiens) (P04637 whole entry, looked up, the tested form may be a part): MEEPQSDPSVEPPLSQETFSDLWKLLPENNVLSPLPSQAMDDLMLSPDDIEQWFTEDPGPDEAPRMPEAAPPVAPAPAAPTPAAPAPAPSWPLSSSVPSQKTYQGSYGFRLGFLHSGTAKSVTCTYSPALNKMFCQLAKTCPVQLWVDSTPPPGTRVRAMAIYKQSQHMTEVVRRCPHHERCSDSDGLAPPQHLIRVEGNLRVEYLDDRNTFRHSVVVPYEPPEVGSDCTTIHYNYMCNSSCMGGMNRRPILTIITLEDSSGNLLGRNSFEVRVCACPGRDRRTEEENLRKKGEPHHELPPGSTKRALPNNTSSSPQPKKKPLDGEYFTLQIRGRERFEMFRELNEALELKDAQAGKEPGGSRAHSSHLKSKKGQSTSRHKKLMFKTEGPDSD
# Sequence of Nuclear respiratory factor 1 (Homo sapiens) (Q16656 whole entry, looked up, the tested form may be a part): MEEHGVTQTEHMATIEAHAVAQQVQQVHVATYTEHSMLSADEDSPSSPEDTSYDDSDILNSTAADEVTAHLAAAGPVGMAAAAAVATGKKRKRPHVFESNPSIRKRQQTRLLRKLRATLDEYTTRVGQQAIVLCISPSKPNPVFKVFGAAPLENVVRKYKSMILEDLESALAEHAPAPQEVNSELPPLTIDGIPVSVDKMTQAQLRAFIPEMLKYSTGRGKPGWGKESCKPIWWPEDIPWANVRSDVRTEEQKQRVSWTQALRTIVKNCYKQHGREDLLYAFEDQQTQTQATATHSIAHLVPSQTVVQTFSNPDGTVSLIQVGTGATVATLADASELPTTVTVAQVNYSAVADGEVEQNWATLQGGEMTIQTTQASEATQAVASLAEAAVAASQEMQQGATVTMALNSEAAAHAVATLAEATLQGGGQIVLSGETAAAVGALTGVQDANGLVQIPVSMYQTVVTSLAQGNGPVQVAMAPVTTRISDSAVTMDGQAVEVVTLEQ
# Sequence of Oxysterols receptor LXR-beta (Homo sapiens) (P55055 whole entry, looked up, the tested form may be a part): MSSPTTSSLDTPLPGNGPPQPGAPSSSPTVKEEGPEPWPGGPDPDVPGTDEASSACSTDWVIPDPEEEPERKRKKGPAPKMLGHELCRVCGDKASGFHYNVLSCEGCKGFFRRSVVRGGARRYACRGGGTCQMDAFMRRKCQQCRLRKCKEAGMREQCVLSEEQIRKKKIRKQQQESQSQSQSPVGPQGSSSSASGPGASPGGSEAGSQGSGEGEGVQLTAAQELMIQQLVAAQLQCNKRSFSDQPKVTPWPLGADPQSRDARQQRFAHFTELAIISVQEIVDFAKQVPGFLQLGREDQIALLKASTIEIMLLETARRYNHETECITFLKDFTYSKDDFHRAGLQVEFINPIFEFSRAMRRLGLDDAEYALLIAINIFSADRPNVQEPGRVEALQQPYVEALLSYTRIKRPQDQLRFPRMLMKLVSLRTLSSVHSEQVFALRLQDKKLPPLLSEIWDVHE
# Sequence of Transcriptional activator Myb (Homo sapiens) (P10242 whole entry, looked up): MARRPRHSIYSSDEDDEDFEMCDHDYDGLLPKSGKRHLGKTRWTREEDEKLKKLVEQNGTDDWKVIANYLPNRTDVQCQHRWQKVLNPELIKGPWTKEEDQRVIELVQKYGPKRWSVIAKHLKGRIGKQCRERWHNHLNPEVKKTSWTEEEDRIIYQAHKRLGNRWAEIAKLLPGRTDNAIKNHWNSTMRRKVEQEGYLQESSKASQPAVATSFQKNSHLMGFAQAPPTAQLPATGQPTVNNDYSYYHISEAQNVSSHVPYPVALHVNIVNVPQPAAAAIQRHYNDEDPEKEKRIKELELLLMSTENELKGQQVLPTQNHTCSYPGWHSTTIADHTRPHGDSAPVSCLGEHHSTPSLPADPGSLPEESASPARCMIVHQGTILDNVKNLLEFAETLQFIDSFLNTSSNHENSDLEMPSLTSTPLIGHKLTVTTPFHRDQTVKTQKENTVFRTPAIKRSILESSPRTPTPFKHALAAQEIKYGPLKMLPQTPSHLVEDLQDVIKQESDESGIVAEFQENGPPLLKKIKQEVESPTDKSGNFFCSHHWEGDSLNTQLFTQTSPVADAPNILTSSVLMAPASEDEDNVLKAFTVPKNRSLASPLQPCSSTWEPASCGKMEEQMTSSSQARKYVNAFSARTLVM
# Sequence of Myc proto-oncogene protein (Homo sapiens) (P01106 whole entry, looked up, the tested form may be a part): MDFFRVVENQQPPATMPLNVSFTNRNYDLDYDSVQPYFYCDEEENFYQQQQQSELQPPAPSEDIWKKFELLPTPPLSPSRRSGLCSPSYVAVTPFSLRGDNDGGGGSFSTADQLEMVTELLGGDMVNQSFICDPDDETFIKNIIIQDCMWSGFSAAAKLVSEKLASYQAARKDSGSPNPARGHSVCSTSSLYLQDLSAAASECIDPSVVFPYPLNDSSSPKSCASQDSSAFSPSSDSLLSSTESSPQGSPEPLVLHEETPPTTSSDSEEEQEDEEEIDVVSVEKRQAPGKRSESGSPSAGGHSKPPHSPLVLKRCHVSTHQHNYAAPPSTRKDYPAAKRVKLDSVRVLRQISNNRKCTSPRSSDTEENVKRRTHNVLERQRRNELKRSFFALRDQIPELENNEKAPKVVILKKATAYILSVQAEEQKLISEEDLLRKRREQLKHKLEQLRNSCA
# Sequence of Bile acid receptor (Homo sapiens) (Q96RI1 whole entry, looked up, the tested form may be a part): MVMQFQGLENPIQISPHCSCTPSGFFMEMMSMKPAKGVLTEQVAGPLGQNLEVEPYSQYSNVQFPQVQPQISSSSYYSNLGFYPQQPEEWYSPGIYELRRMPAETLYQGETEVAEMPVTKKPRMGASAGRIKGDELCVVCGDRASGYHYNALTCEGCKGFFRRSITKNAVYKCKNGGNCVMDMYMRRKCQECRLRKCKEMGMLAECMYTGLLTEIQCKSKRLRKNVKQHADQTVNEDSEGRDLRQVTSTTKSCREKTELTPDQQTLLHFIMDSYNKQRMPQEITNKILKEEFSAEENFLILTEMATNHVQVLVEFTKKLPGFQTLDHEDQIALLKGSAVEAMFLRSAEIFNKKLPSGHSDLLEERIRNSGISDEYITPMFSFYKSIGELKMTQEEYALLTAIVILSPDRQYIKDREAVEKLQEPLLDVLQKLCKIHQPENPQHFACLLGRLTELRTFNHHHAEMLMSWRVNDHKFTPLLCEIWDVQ
# Sequence of Hepatocyte nuclear factor 4-alpha (Homo sapiens) (P41235 whole entry, looked up): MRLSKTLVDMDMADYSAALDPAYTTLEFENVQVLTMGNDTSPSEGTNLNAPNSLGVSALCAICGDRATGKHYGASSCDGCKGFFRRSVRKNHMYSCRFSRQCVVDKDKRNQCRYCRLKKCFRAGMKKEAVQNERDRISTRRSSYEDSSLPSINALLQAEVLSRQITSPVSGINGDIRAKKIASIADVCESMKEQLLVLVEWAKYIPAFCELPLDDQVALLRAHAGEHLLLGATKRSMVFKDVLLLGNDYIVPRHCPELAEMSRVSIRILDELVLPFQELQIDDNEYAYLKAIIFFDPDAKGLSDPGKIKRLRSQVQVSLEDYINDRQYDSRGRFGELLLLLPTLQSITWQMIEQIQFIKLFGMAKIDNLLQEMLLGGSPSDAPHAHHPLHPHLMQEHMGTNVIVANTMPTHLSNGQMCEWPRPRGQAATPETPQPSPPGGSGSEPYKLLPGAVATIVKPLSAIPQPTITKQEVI
# Sequence of Nuclear receptor subfamily 4 group A member 2 (Homo sapiens) (P43354 whole entry, looked up, the tested form may be a part): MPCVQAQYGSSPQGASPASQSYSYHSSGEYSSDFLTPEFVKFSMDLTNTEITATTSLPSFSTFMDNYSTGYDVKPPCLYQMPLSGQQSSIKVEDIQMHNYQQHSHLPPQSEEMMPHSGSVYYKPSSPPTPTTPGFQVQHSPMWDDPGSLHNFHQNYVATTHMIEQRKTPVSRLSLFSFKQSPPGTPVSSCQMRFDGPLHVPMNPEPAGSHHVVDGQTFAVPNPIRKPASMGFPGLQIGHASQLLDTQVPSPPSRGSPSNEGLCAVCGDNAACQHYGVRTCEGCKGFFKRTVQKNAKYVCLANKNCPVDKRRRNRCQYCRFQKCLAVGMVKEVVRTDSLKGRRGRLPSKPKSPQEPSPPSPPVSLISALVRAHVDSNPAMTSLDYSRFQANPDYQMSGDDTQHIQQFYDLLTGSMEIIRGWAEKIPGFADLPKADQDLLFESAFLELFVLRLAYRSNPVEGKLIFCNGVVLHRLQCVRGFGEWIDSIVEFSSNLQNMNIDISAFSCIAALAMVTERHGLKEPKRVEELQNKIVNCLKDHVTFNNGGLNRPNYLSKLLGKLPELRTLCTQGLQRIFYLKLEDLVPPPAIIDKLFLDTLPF
# Sequence of Glucocorticoid receptor (Homo sapiens) (P04150 whole entry, looked up, the tested form may be a part): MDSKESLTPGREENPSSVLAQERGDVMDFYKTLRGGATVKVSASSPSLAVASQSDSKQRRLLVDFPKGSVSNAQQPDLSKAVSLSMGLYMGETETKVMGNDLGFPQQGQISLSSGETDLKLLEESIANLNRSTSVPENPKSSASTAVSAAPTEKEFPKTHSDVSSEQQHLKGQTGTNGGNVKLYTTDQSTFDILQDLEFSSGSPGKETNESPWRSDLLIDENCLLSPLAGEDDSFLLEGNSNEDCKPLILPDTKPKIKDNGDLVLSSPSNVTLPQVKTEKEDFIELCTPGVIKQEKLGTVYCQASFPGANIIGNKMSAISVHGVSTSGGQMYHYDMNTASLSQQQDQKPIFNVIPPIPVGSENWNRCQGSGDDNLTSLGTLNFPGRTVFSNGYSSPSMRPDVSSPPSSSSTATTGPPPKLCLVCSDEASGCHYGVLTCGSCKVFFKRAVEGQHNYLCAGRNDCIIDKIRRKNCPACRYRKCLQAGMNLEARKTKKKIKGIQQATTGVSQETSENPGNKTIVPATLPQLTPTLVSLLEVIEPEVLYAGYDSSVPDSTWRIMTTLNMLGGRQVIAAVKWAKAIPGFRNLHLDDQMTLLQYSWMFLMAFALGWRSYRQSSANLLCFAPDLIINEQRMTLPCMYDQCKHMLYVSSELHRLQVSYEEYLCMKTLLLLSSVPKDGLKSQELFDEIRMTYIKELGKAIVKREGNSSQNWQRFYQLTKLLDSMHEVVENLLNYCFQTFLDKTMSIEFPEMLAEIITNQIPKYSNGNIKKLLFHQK
smiles,measurement,setting,value
Cc1ccc([N+](=O)[O-])cc1N,outcome,[1],inactive
same,outcome,[2],inactive
same,outcome,[3],inactive
same,outcome,[4],inactive
same,outcome,[5],inactive
same,outcome,[6],inactive
same,outcome,[7],inactive
same,outcome,[8],inactive
same,outcome,[9],inactive
same,outcome,[10],inactive
same,outcome,[11],inactive
same,outcome,[12],inactive
same,outcome,[13],inactive
same,outcome,[14],inactive
CCN1CN(CC)CN(CC)C1,outcome,[1],inactive
same,outcome,[2],inactive
same,outcome,[5],inactive
same,outcome,[15],inactive
same,outcome,[6],inactive
same,outcome,[7],inactive
same,AC50,[8],162 µM (active)
same,outcome,[16],inactive
same,outcome,[9],inactive
same,AC50,[10],159 µM (active)
same,outcome,[11],inactive
same,outcome,[12],inactive
same,outcome,[13],inactive
same,outcome,[14],inactive
CCOC(=O)C1=NOC(c2ccccc2)(c2ccccc2)C1,outcome,[1],inactive
same,outcome,[2],inactive
same,outcome,[4],inactive
same,outcome,[5],inactive
same,outcome,[6],inactive
same,outcome,[7],inactive
same,outcome,[8],inactive
same,outcome,[17],inactive
same,AC50,[9],65.1 µM (active)
same,outcome,[10],inactive
same,outcome,[11],inactive
same,outcome,[12],inactive
same,outcome,[13],inactive
same,outcome,[14],inactive
O=C(C=Cc1ccccc1)OCCc1ccccc1,outcome,[18],inactive
same,outcome,[5],inactive
same,outcome,[15],inactive
same,outcome,[6],inactive
same,outcome,[7],inactive
same,outcome,[8],inactive
same,outcome,[17],inactive
same,outcome,[16],inactive
same,AC50,[9],20.4 µM (active)
same,outcome,[10],inactive
same,outcome,[11],inactive
O=C(Oc1ccccc1)c1ccccc1C(=O)Oc1ccccc1,outcome,[18],inactive
same,outcome,[3],inactive
same,outcome,[5],inactive
same,outcome,[6],inactive
same,outcome,[7],inactive
same,outcome,[8],inactive
same,outcome,[17],inactive
same,AC50,[9],30.7 µM (active)
same,outcome,[10],inactive
same,outcome,[11],inactive
same,outcome,[12],inactive
same,outcome,[13],inactive
same,outcome,[14],inactive
